Screening data deposited in PubChem BioAssay by several laboratories.
Cl transport mod = KCC2 (human) Cl- transport modulation | 190,000 tested, 2.2% active | Q9H2X9 | AID 1456 | B-score of Tl+ flux slope (higher = more flux/activation; lower = inhibition) at 10 µM | KCC2 cells, thallium flux FluoZin-2 fluorescence;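 active = thallium flux slope and its plate-corrected score both differing from the plate sample mean at a set confidence after two filtering rounds, in either direction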;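 also: slope of fluorescence scaled to starting intensity during 10 to 20 s after thallium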
ROMK mod = modulators of human ROMK potassium channel; Tet-inducible ROMK, thallium flux fluorescence; actives lie on both sides; AID 1918; B-score at 10 µM; 130,000 tested, 2% active;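 active = signal ratio slope over the read window, or its plate-corrected B-score, at least 3 SD from the plate mean, either direction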;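 also: B-score of the F/F0 ratio slope over 7 to 12 s after thallium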
Target sequence (P48048 whole entry, looked up): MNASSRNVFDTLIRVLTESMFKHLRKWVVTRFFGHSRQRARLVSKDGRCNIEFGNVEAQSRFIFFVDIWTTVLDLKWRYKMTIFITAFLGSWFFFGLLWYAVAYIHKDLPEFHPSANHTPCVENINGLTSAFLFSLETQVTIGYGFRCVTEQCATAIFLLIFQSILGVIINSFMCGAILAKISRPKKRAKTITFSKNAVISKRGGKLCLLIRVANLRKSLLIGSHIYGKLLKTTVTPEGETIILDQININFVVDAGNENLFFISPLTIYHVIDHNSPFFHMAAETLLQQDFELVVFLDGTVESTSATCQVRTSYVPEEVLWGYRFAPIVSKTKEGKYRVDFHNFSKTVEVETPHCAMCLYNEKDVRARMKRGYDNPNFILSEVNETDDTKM
Ins promoter up = MIN6 insulin promoter up-regulation. MIN6 insulin promoter-GFP reporter, high-content imaging; stronger effect = higher value. z-score at 5 µM. 190,000 tested, 0.3% active;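 active = z-score above 3 at 5 µM with at least 500 cells counted in the well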
INS promoter inh = TRM-6 insulin promoter activity inhibition | TRM-6 cells (human fetal islet line), insulin promoter-eGFP reporter, imaging; reporter expression induced with tamoxifen | inhibition, % at 2 µM | 130,000 tested, 0.9% active | AID 1273;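 active = inhibition above the mean plus 3 SD, with well images judged a real hit on visual review, cut at about 60% in these data, passing the limit was not always enough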
Lmaj promast = inhibitors of Leishmania major promastigote growth | Leishmania major promastigotes, resazurin fluorescence viability | inhibition, % at 10 µM | 200,000 tested, 9% active | AID 1063; in the data active = inhibition above about 50%;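 also: promastigotes grown with compound for 44 hours at 28 °C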
WT yeast gro inh = growth inhibition of WT yeast, mitochondrial fusion screen | inhibition, % at 10 µM | 190,000 tested, 2.1% active | mitochondrial fusion phenotypic screen, WT strain; in the data active = inhibition above about 58%; tested in S. cerevisiae
Each line names hits and unclear results; the compound was inactive in the other large screens. This is a sample that favours compounds with a hit; in the whole collection about 12% have one here.

CCOC(=O)CSCCOc1ccc(C=C2C(=O)NC(=O)NC2=O)cc1OC	none
CCN1CCN(Cc2ccc(C)cc2)CC1	none (no result: ROMK mod)
Cc1cccc(OCC(=O)N2CCN(Cc3ccc4c(c3)OCO4)CC2)c1	Lmaj promast 83.0
COc1ccc(CCNC(=O)c2c(N)n(CCN3CCOCC3)c3nc4ccccc4nc23)cc1	Lmaj promast 96.5 (no result: Cl transport mod, ROMK mod, INS promoter inh)
Cc1cccc(N2C(=O)NC(=O)/C(=C\c3ccc4c(c3)CCCN4Cc3ccccc3)C2=O)c1	none
Cc1cc(C=C2C(=O)NC(=S)NC2=O)c(C)n1-c1ccc2c(c1)OCO2	Lmaj promast 86.4 (no result: ROMK mod, INS promoter inh)
CCCCn1c(NS(=O)(=O)c2ccccc2)c(C(=O)OCC)c2nc3ccccc3nc21	Lmaj promast 99.0
Cc1[nH]c2ccccc2c1C(=O)C(=O)N1CC2CC(C1)c1cccc(=O)n1C2 (configuration not stated)	none
CCCCn1c(O)c(C(CC)=NCc2ccc(F)cc2)c(=O)[nH]c1=O	INS promoter inh 83.3 (no result: ROMK mod)
CCC(C)NC(=O)c1c(N)n(CCCOC)c2nc3ccccc3nc12 (configuration not stated)	none (no result: Ins promoter up)
O=C1NC(=O)C(=Cc2ccc(SC3CCCCC3)o2)C(=O)N1	none
COc1ccc(OCC(=O)N2CCN(C3CCC(c4ccccc4)CC3)CC2)cc1 (configuration not stated)	Lmaj promast 59.9
Cc1ccc(OCC(=O)N2CCN(Cc3ccc4c(c3)OCO4)CC2)cc1C	Lmaj promast 89.2 (no result: Ins promoter up)
CC(=O)Nc1nc(CCl)cs1	none (no result: INS promoter inh)
COc1ccc(C2SCC(=O)Nc3c2c(=O)[nH]n3C2CCCCC2)cc1 (configuration not stated)	none (no result: Cl transport mod, INS promoter inh)
CCCCn1c(NC(=O)c2ccc(Br)o2)c(C(=O)OCC)c2nc3ccccc3nc21	none
Cc1ccsc1C(=O)C1CCCN(Cc2ccccc2O)C1 (configuration not stated)	none (no result: INS promoter inh)
COC(=O)CCCCC1SCC(NC(=O)c2ccccc2)C1Cl (configuration not stated)	none (no result: INS promoter inh)
c1ccc(CCN2CCC(N3CCN(c4ccccc4)CC3)CC2)cc1	Lmaj promast 94.5 (no result: ROMK mod)
Cc1ccccc1C(O)(Cc1ccccc1)C1CN2CCC1CC2 (configuration not stated)	Lmaj promast 98.2 (no result: Ins promoter up)
COc1ccc(C(O)c2ccccc2OP(=O)(N(C)C)N(C)C)cc1 (configuration not stated)	Lmaj promast 66.3
Nc1c(C(=O)NCCc2ccccc2)c2nc3ccccc3nc2n1CCN1CCOCC1	none (no result: Cl transport mod, ROMK mod, INS promoter inh)
O=c1[nH]c2ccccc2c(=O)n1-c1cccc(Cl)c1	INS promoter inh 81.8
O=C(N/N=C1/CN2CCC1CC2)c1cc2ccccc2cc1O	Lmaj promast 91.6 (no result: ROMK mod)
CCOc1ccc(-n2c(O)c(C=Nc3ccc(N4CCOCC4)cc3)c(=O)[nH]c2=O)cc1	none (no result: ROMK mod)
Cc1cccc(CNCCc2ccccc2)n1	Lmaj promast 68.7
COc1ccccc1N1CCN(Cc2ccc(Cl)cc2Cl)CC1	none
CCOC(=O)c1c(N)n(CCN2CCCCC2)c2nc3ccccc3nc12	Lmaj promast 54.9 (no result: ROMK mod)
Clc1ccc(CNC2CN3CCC2CC3)cc1 (configuration not stated)	Lmaj promast 92.0
Cn1c(O)c(C=NCCCNC2CCCCC2)c(=O)n(C)c1=O	none (no result: ROMK mod, Ins promoter up)
CCCCn1c(O)c(C(C)=NCc2ccc(F)cc2)c(=O)[nH]c1=O	none (no result: Cl transport mod)
Cc1cc(C(=O)CS(=O)(=O)c2ccccc2)cc(C)c1OC(=O)N(C)C	none
CN1CCC(O)(c2ccc(Cl)cc2)C(C(=O)c2ccc(Cl)cc2)C1 (configuration not stated)	Lmaj promast 85.7
O=c1[nH]c(O)c(N=Nc2cccc(S(=O)(=O)N3CCOCC3)c2)c(=O)[nH]1	none
COc1ccc(C(O)c2cc(OC)ccc2OP(=O)(N(C)C)N(C)C)cc1 (configuration not stated)	none
Cc1ccccc1-n1c(O)c(C=Nc2ccc(N(C)C)cc2)c(=O)[nH]c1=O	Lmaj promast 57.9 (no result: ROMK mod)
O=C(Cc1ccccc1)N1CCN(Cc2ccc([N+](=O)[O-])cc2)CC1	none
COc1cccc(NC(=O)N2CCC3(CC2)OCCO3)c1	none (no result: ROMK mod, INS promoter inh)
O=[N+]([O-])c1cc(F)c(N2CCCCC2)cc1Br	none (no result: ROMK mod, INS promoter inh, Lmaj promast, WT yeast gro inh)
CCCCCc1nc2ccccc2c(=O)n1-c1ccccc1[N+](=O)[O-]	Lmaj promast 50.9
COc1ccc(CN2CCN(C(=O)COc3cccc(C)c3)CC2)c(OC)c1	Lmaj promast 62.2 (no result: INS promoter inh)
O=[N+]([O-])c1ccc(N2CCCC2)cc1N/N=C1\CN2CCC1CC2	none
Cc1ccc2cc3cc(C(=O)N4CCC5(CC4)OCCO5)oc3nc2c1	none (no result: ROMK mod, Ins promoter up)
O=c1[nH]c(=O)n(-c2ccc(F)cc2)c(O)c1C=Nc1ccccc1N1CCCC1	Ins promoter up 4.37 (no result: ROMK mod)
Cc1nn(Cc2ccccc2Cl)c(Cl)c1C(=O)OCC(=O)NC(=O)NC1CCCCC1	Lmaj promast 52.2
COc1cc(C)cc(CN2CC=C(c3ccccc3)CC2)c1O	Lmaj promast 64.5 (no result: Ins promoter up, INS promoter inh)
CCC(C)N1C(=O)/C(=C/c2ccc3c(c2)CCN3CCCCl)C(=O)NC1=S (configuration not stated)	Lmaj promast 55.4
CNC(=S)N(C)CCc1cc2c(c(OC)c1/C=C1/C(=O)NC(=O)N(C)C1=O)OCO2	none (no result: ROMK mod, INS promoter inh, Lmaj promast, WT yeast gro inh)
Cn1nc(-c2ccc(OCC(=O)N3CCN(Cc4ccccc4)CC3)cc2)c2ccccc2c1=O	none (no result: ROMK mod, Ins promoter up)
Cc1ccc(C)c(NC(=S)NCCc2cnc[nH]2)c1	none (no result: ROMK mod, INS promoter inh, Lmaj promast, WT yeast gro inh)
CCCCN1CCC(C#N)(Nc2ccccc2)CC1	none (no result: ROMK mod, Ins promoter up)
CCn1c(=O)n(CC(=O)N2CCC3(CC2)OCCO3)c(=O)c2ccccc21	none (no result: ROMK mod, INS promoter inh, WT yeast gro inh)
CC(Cc1ccccc1Sc1ccccc1O)N(C)C (configuration not stated)	Lmaj promast 99.8
CCCCN(Cc1ccccc1)C1CCN(CCc2ccccc2)CC1	Lmaj promast 90.5
CNC(=S)N1CCn2cccc2C1c1cccnc1 (configuration not stated)	Lmaj promast 67.9
CCc1cc2c(N3CCN(C)CC3)ncnc2s1	Lmaj promast 73.0
CC12CN3CC(C)(CN(C1)C3c1cccnc1)C2=O (configuration not stated)	none (no result: Cl transport mod, Ins promoter up)
Cc1cccc(OCC(=O)N2CCN(Cc3ccncc3)CC2)c1	none
O=C(CSC1c2ccccc2-c2ccccc21)N/N=C/c1ccccc1O	Lmaj promast 99.9 (no result: Cl transport mod)
CN1CCN(c2cc(N3CCCC3)c([N+](=O)[O-])cc2F)CC1	Lmaj promast 98.8
CCN(CC)CC(O)c1ccc(C2CCCC2)cc1 (configuration not stated)	Lmaj promast 94.5
Cc1ccc2c(CN3CC=C(c4ccccc4)CC3)cc(=O)oc2c1C	none
CCN1CCN(c2cc(N3CCCC3)c(F)cc2[N+](=O)[O-])CC1	Lmaj promast 70.6 (no result: ROMK mod)
O=[N+]([O-])c1cc(F)c(N2CCCC2)cc1Br	none (no result: INS promoter inh)
